A short description of test [1]: compound effects on lung adenocarcinoma cell viability – A549, calcein-AM fluorescence, 48 h, basal, profiling panel (AID 1162). To be noted: higher = more signal.
Test [2] in a line: compound effects on differentiated 3T3-L1 adipocyte viability – cell-based, 3T3-L1 adipocytes, calcein-AM fluorescence, 48 h, basal, profiling panel (AID 1163). To be noted: 3T3-L1 adipocytes viability, higher = more signal.
Test [3] is described as follows: compound effects on hepatocellular carcinoma cell viability – HepG2, calcein-AM fluorescence, 48 h, basal, profiling panel (AID 1164). As to conditions: higher = more signal.
Test [4] is described as follows: compound effects on multiple myeloma cell viability – MM1S, calcein-AM fluorescence, 48 h, basal, profiling panel (AID 1165). As to conditions: higher = more signal.
A short description of test [5]: calcein-AM signal in unstimulated myeloma cells – cell-based, calcein-AM fluorescence, 48 h, PK04 Diversity Set, profiling panel (AID 1166).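 Also: cells grown under basal conditions without added stimulus.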 To be noted: RPMI8226 myeloma viability, higher = more signal.
Test [6] is described as follows: JC-1 mitochondrial signal, unstimulated HepG2 cells – cell-based, JC-1 fluorescence, 24 h, 100 nL compound, profiling panel (AID 1167). As to conditions: HepG2 mitochondrial potential, higher = more signal.
Test [7] in a line: JC-1 mitochondrial signal, unstimulated adipocytes – cell-based, JC-1 fluorescence, 3T3-L1 adipocytes, 24 h, 100 nL compound, profiling panel (AID 1168). To be noted: JC-1 mitochondrial fluorescence, higher = more signal, called active from +8 up or from −8 down.
Test [8] is described as follows: JC-1 mitochondrial signal, unstimulated myeloma cells – cell-based, JC-1 fluorescence, RPMI8226, 24 h, 100 nL compound, profiling panel (AID 1169). To be noted: JC-1 mitochondrial potential fluorescence, higher = more signal.
Test [9] can be described thus: JC-1 mitochondrial signal, unstimulated MM1S myeloma – cell-based, JC-1 fluorescence, 24 h, 100 nL compound, profiling panel (AID 1170). To be noted: MM1S mitochondrial potential, higher = more signal.
A short description of test [10]: resazurin metabolic signal in A549 cells – cell-based, resazurin fluorescence, 24 h, PK04 Diversity Set, profiling panel (AID 1171). To be noted: A549 viability, higher = more signal, called active from +8 up or from −8 down. (In general: The colour change of resazurin is a common sign of viable cells or microbes.)

Molecules are shown by their SMILES. The source made the active and inactive calls.
Also: test concentration not given here.

Consider `C=C(CCCC)/C(=C/C[C@@H](OC(C)=O)c1cccc(OCCO)c1)c1cc(C(=O)OC)ccc1OC`, for which the z-score was 0.771 in test [1]; 0.204 in [2]; 0.622 in test [3]; -2.41 in [4]; -1.98 in [5]; 1.44 in [6]. Also, the z-score in test [7] is -0.288 (inactive); in test [8], 0.186; in test [9], -0.679; in [10], 1.25 (inactive).
Turning to `NCCCCCCNC(=O)[C@@H]1C[C@@H]2C(=O)NCC(=O)N2[C@@H]1c1cccc(OCCO)c1`, the z-score in test [1] is 0.51; in [2], 0.22; in [3], 1.06; in test [4], 0.604; in [5], -0.431; in test [6] it was 1.14. Moreover, the z-score in test [7] is 0.885 (inactive); in [8], 0.533; in test [9], 0.307; in test [10], 0.678 (inactive).
As for `C=C(CCCC)C(=O)CC[C@H](OC(=O)c1ccccc1-c1ccccc1C(=O)O)c1cccc(OCCO)c1`, the z-score in test [1] was -0.186; in [2] it was 0.415; in [3], -0.73; in [4] it was -3.37; in [5], -2.88; in [6], -0.789. Moreover, the z-score in test [7] is 0.379 (inactive); in [8], -0.451; in [9], -0.507; in test [10], -0.611 (inactive).
For `Cc1ccc(S[C@]2(C(=O)NCc3ccccc3)CC(=O)N(Cc3ccccc3C(F)(F)F)[C@@H]2c2ccc(CO)cc2I)cc1`, the z-score is 1.13 in test [1]; 0.615 in [2]; 0.024 in [3]; -2.39 in [4]; -2.16 in test [5]; -0.741 in test [6]. Further, the z-score was -0.841 (inactive) in [7], -0.491 in test [8], -0.518 in [9] and 1.15 (inactive) in test [10].
As to `COc1cc(Cc2cc3c(c(CCc4ccccc4)n2)[Si](C(C)C)(C(C)C)O[C@H]3c2ccccc2)cc(OC)c1OC`, the z-score was -4.59 in test [1]; -0.515 in test [2]; -3.15 in test [3]; -3.14 in [4]; -3.71 in [5]; -3.44 in test [6]. Also, the z-score in test [7] was 0.0754 (inactive); in test [8] it was -0.548; in [9], -0.663; in test [10], -1.24 (inactive).
On to `C=C(CC1([C@@H](NP(=O)(c2ccccc2)c2ccccc2)[C@H]2C[C@@H]2CCCC)CC1)c1cccc(OC)c1`, for which the z-score is -1.61 in test [1]; -0.803 in test [2]; -0.96 in test [3]; -3.47 in [4]; -4.72 in test [5]; -1.28 in test [6]. Further, the z-score in test [7] was -0.532 (inactive); in [8] it was -0.799; in test [9] it was -0.366; in [10], 6.21 (inactive).
For `CCc1cccc(NC(=O)O[C@H]2[C@H](OC(=O)Nc3ccccc3-c3ccccc3)[C@H](OC(=O)Nc3ccccc3-c3ccccc3)[C@@H](OC)O[C@@H]2CO)c1`, the z-score in test [1] was -2.01; in [2], -0.228; in test [3], -1.7; in test [4], -1.62; in test [5] it was -0.201; in [6], -0.812. Moreover, the z-score was -0.398 (inactive) in [7], -0.841 in [8], -1 in test [9] and -0.684 (inactive) in test [10].
As to `C=C(C(=O)CC[C@@H](OC(=O)c1cccnc1)c1cccc(OCCO)c1)C(C)C`, the z-score in test [1] was 0.281; in test [2] it was 0.568; in [3], 1.19; in test [4], -1.27; in test [5], -0.855; in [6] it was -0.0539. Further, the z-score in test [7] was -0.227 (inactive); in test [8], -0.706; in test [9], -0.928; in test [10], 0.508 (inactive).
In the case of `CO[C@H]1O[C@H](CO)[C@@H](OC(=O)CCc2ccccc2)[C@@H]2OC(=O)[C@@H](Cc3ccc4ccccc4c3)C/C=C/C[C@H](Cc3ccc4ccccc4c3)C(=O)O[C@@H]12`, the z-score in [1] was 1.39; in test [2], 0.284; in test [3], 1.27; in [4], -0.52; in [5], 0.0085; in test [6] it was 0.111. Besides, the z-score in test [7] is 0.945 (inactive); in [8] it was 0.761; in test [9], 0.0944; in test [10] it was -1.39 (inactive).
As to `C[C@]1(C(=O)NC2CC2)c2ccccc2C(=O)N(Cc2cc(F)cc(C(F)(F)F)c2)[C@H]1c1ccc(CO)cc1`, the z-score in [1] is -0.685; in test [2] it was 0.274; in [3], 0.0046; in test [4], 0.0749; in [5], -0.237; in test [6] it was 1.2. For the same compound, the z-score was 0.0232 (inactive) in [7], 0.107 in test [8], -0.328 in test [9] and 1.79 (inactive) in test [10].
For `O=C1O[C@H](c2ccccc2)[C@H](c2ccccc2)N2[C@H]1[C@@H](C(=O)Nc1nc3ccccc3s1)[C@]1(C(=O)Nc3ccccc31)[C@H]2c1ccccc1OCCO`, the z-score in [1] is -1.59; in test [2] it was 0.842; in [3], -1.97; in test [4] it was -1.61; in test [5], -3.67; in test [6], -2.27. Besides, the z-score in [7] is 4.1 (inactive); in test [8], -1.16; in test [9] it was -1.37; in [10] it was -2.35 (inactive).
For `OCCCc1cc[n+](Cc2cc3c(cc2Br)OCO3)cc1`, the z-score in test [1] is -0.322; in test [2] it was 0.504; in test [3] it was -0.325; in [4] it was 0.4; in test [5] it was -0.419; in test [6], 0.138. For the same compound, the z-score is 0.506 (inactive) in test [7], -0.437 in test [8], 1.39 in [9] and -0.298 (inactive) in test [10].
As to `CCCCCCc1nc(Cc2cc(OC)c(OC)c(OC)c2)c(C)c2c1[Si](C(C)C)(C(C)C)OC2`, the z-score in [1] is 0.106; in [2], 0.986; in [3], -0.348; in test [4], 0.286; in test [5], -3.41; in test [6], 4.95. The z-score in test [7] was 0.835 (inactive); in test [8], -0.651; in test [9], 0.0845; in test [10], 0.504 (inactive).
For the compound `C=C[C@H](C)[C@@H](OC(=O)Nc1ccc(SC)cc1)c1ccc(OCCO)cc1`, the z-score was -0.305 in [1]; -0.0489 in test [2]; -0.232 in [3]; -1.69 in [4]; -1.81 in test [5]; -3.37 in test [6]. The z-score in test [7] was -0.168 (inactive); in test [8], -0.639; in [9], -0.114; in [10], -0.505 (inactive).
Take `O=C1c2ccccc2[C@](Cc2ccccc2I)(C(=O)NCCN2CCOCC2)[C@H](c2ccc(CO)cc2)N1Cc1ccccc1C(F)(F)F`: the z-score was 0.368 in test [1]; 0.469 in test [2]; -0.103 in test [3]; -1.98 in test [4]; -2.7 in test [5]; 1.5 in test [6]. Also, the z-score was 0.0392 (inactive) in test [7], -0.876 in test [8], -0.601 in test [9] and -0.577 (inactive) in [10].
